# Source: PubChem BioAssay
# Activity calls are given as the source filed them.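 The calls were made as follows, unless noted: active = fluorescence slope higher than the sample average by over 3 SD (cut at about -0.22 in these data, passing the limit was not always enough); inactive = the rest.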
# Experiments:
# [1] = inhibitors of TNFa-induced NFkB p65 translocation, primary screen, imaging, HUVEC, MLSMR starter and 10KST1 sets (AID 438;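 active = inhibition above 20% together with a positive visual image hit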;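 also: compound added about 3h40 before a 20 min TNFalpha stimulation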;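 as to inhibition: signal is the nuclear over cytoplasmic p65 intensity ratio per well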); details: HUVEC TNFa-induced p65 nuclear translocation; cell count: measured here: nuclei count (cytotoxicity indicator), at 2.08 µM; inhibition: at 2 µM, stronger effect = higher value, 0% TNFa-plus-vehicle, 100% no-TNFa wells
# [2] = reduction of polyQ htt aggregates in cells – imaging, exon1htt(103Q)mCFP cells, high-content imaging, primary screen (AID 483;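 active = visual image review flags a hit and inhibition of aggregation exceeds 20%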;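 also: compound exposure lasted 3 days before fixation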;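 as to nuclei count: percent of the per-plate median nuclei count of sample wells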); details: exon1htt(103Q)mCFP cell line, aggregate imaging, at 2 µM; inhibition of aggregation: stronger effect = higher value; nuclei count: measured here: cell count, toxicity
# [3] = endothelial E-selectin expression blockers – imaging, HUVEC, immunofluorescence, MLSMR starter and 10KST1 sets, primary screen (AID 487;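 active = visually confirmed hit in the image check and inhibition above 20%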;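 as to inhibition: signal is fraction of cell area covered by stained E-selectin grains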;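 as to nuclei count: 100% = median nuclei count of all wells on the same plate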); details: HUVEC TNFalpha-induced E-selectin immunofluorescence imaging, at 2 µM; inhibition: stronger effect = higher value; nuclei count: measured here: cell number, toxicity
# [4] = biological target: Voltage-gated potassium channel subunit beta-2 (Rattus norvegicus) (UniProt P62483); test: inhibitors of rat Kvbeta2 reductase activity – biochemical, NADPH fluorescence, primary screen (AID 622); details: recombinant KvBeta, 4-cyanobenzaldehyde reduction, at 10 µM, stronger effect = higher value;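 also: slope of raw intensity against log time taken from 70 to 1610 s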
# Sequence of Voltage-gated potassium channel subunit beta-2 (Rattus norvegicus) (P62483 whole entry, looked up): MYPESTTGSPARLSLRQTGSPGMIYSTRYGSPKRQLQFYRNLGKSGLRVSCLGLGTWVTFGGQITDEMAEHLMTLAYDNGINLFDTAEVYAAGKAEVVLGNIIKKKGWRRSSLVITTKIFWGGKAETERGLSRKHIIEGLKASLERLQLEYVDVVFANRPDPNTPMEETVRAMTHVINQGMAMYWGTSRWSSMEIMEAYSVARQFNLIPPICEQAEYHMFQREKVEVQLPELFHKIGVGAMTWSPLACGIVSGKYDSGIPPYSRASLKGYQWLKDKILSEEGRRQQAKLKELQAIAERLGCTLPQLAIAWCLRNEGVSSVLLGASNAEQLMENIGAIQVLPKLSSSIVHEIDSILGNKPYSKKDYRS
# [5] = biological target: Voltage-gated potassium channel subunit beta-2 (Rattus norvegicus) (UniProt P62483); test: enhancers of rat Kvbeta2 NADPH turnover – biochemical, NADPH fluorescence, primary screen (AID 623;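 active = NADPH fluorescence slope more negative than the mean of all samples by about 3 SD, 99.7% confidence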;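 also: fluorescence intensity change per second fitted from 20 to 320 s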); details: Recombinant KvBeta, NADPH fluorescence decrease slope, 10 min; at 10 µM; stronger effect = lower value
# [6] = biological target: Alpha-2C adrenergic receptor (Homo sapiens) (UniProt P18825); test: compounds altering alpha2C-coupled GIRK flux – cell-based, HEK293 alpha2C/GIRK1/2, thallium flux, primary screen (AID 624;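 active = fluorescence slope after compound addition differing from the mean of all screened samples at 99.7% confidence, in either direction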;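 also: slope of fluorescence ratio to pre-addition baseline per second over 15 to 24 s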); details: thallium flux BTC fluorescence, at 10 µM, actives lie on both sides
# Sequence of Alpha-2C adrenergic receptor (Homo sapiens) (P18825 whole entry, looked up): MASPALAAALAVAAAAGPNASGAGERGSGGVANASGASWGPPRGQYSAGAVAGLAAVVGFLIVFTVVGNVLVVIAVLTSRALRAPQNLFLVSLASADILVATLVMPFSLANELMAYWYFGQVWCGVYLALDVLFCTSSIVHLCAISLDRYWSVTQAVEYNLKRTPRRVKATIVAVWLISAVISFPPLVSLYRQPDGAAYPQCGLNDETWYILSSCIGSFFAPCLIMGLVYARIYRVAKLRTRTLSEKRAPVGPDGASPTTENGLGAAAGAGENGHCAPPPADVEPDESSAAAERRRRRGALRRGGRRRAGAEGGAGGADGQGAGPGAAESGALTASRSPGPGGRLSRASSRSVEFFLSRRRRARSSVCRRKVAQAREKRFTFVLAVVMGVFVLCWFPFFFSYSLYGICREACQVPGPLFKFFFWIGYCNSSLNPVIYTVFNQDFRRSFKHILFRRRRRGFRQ
# [7] = blockers of RIG-like receptor reporter activation – cell-based, Sendai virus stimulus, luciferase, 10K MLSCN set, TLR/RLR signaling modifier project, primary screen (AID 602276;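 active = inhibition at or above 50% at 10 µM; inactive = inhibition below 50%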;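 also: firefly luciferase from ISG56 promoter only with Renilla not read in this screen; 0% = Sendai virus plus DMSO and 100% = medium plus DMSO without virus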); details: HEK293 RL24 IRF3 luciferase reporter, at 10 µM, stronger effect = higher value
# [8] = TLR3 IRF3 reporter activation blockers – cell-based, poly I:C stimulus, luciferase, 10K MLSCN set, primary screen (AID 602277;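 active = inhibition of the reporter signal at or above 50%; inactive = inhibition below 50%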); details: HEK293-TLR3 RL24 IRF3 luciferase reporter, at 10 µM, stronger effect = higher value
SMILES,cell count [1],inhibition [1],inhibition of aggregation [2],nuclei count [2],inhibition [3],nuclei count [3],fluorescence slope [4],NADPH fluorescence slope [5],slope [6],inhibition [7],inhibition [8]
COc1ccc(S(=O)(=O)N2CCSC2c2ccccc2)cc1 (stereo not drawn),449,-3.1% (inactive),-10.4% (inactive),106%,-84.6% (inactive),97.9%,-0.463 (inactive),-3.5e-05 (inactive),0.00496 (inactive),-1.99% (inactive),22.7% (inactive)
O=C(Nc1nc(-c2ccncc2)cs1)C1COc2ccccc2O1 (stereo not drawn),646,-4.9% (inactive),-3.1% (inactive),118%,-28.4% (inactive),119%,-0.608 (inactive),-3.7e-05 (inactive),0.00702 (inactive),-5.76% (inactive),-29.4% (inactive)
Cc1cc(NS(=O)(=O)c2ccc(Nc3nc(-c4sc(N)nc4C)cs3)cc2)no1,333,5.5% (inactive),-10.4% (inactive),117%,-11.3% (inactive),103%,-0.412 (inactive),-7.5e-05 (inactive),0.00495 (inactive),6.21% (inactive),25.1% (inactive)
COc1ccc(CCNS(=O)(=O)c2ccc3oc(C(=O)O)c(C)c3c2)cc1OC,612,-11.4% (inactive),3.9% (inactive),107%,-32% (inactive),114%,-0.444 (inactive),6.2e-05 (inactive),0.00543 (inactive),12.5% (inactive),21.9% (inactive)
O=C(NC1CCCCC1)C1CCCN1C(=O)NCc1ccccc1 (stereo not drawn),317,3.4% (inactive),7.5% (inactive),106%,-33.5% (inactive),120%,-0.43 (inactive),-5.2e-05 (inactive),0.00543 (inactive),5.02% (inactive),10.2% (inactive)
CC1(C)CC(=O)C2=C(C1)NC(=O)CC2c1ccc(N(CCC#N)CCC#N)cc1 (stereo not drawn),432,5.9% (inactive),-2.1% (inactive),109%,21.1% (inactive),116%,-0.376 (inactive),6.8e-05 (inactive),0.00771 (inactive),1.16% (inactive),17.9% (inactive)
Cn1cccc1Cc1nnc(SCC(=O)NCc2ccc(F)cc2)n1-c1ccc(F)cc1,767,-7.4% (inactive),20% (inactive),139%,-56.2% (inactive),116%,-0.579 (inactive),8.6e-06 (inactive),0.00663 (inactive),-4.39% (inactive),9.66% (inactive)
CN1CCN(CCCNC(=O)Cn2ncc3c4ccccc4n(C)c3c2=O)CC1,479,-2.6% (inactive),-7.2% (inactive),98%,-69.4% (inactive),100%,-0.615 (inactive),-1.6e-07 (inactive),0.0065 (inactive),-10.3% (inactive),35.3% (inactive)
